Here are results for eight compounds from PubChem BioAssay (Tox21).

Results filed as inconclusive are left out. Calls of active or inactive are those of the source. Unless noted, calls follow the shape of the dose curve; as a rule, active = well fitted curve in the direction sought with a large enough effect in the repeat runs; inconclusive = weak or mixed curves; inactive = no such curve, though single readings can be large; an effect the other way counts as inactive or inconclusive.

A short description of assay [1]: qHTS assay to identify small molecule antagonists of the androgen receptor (AR) signaling pathway using the MDA cell line in the presence of 0.5 nM R1881 - cell viability counter screen (AID 1259242). Also: nearly all actives have a fitted effect of over 45% in size. The method in brief: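 qHTS format. MDA-kb2 (MMTV-luc, AR/GR responsive) + cpd + 0.5 nM R1881 final, 16 hr 37C/0% CO2 → CellTiter-Fluor 30 min → fluorescence intensity.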

A short description of assay [2]: qHTS assay to identify small molecule HDAC inhibitors (AID 1259364).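 Also: wild-type HCT-116 cells with endogenous class I/II HDAC activity; top concentration of the series differs between compounds; nearly all actives have a fitted effect of over 45% in size.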 The method in brief: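 Quantitative high-throughput format: overnight-seeded HCT-116 cells got compounds for 2 hr at 37C; HDAC-Glo I/II reagent added, 30 min RT, luminescence measured.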
(In general: qHTS replaces the single test concentration by a dilution series.)

Assay [3] can be described thus: qHTS assay to identify small molecule HDAC inhibitors - cell viability counter screen (AID 1259365). Also: series mostly up to about 92 µM; nearly all actives have a fitted effect of over 50% in size. A digest of the protocol:
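Wild-type HCT-116 cells, 1,500/well, cultured overnight, then compound-treated 2 h at 37 C. Viability measured as ATP luminescence with CellTiter-Glo after 30 min at room temperature.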

Assay [4] can be described thus: qHTS assay to identify small molecule agonists of the sonic hedgehog signaling (Shh) pathway - cell viability counter screen (AID 1259366). Also: nearly all actives have a fitted effect of over 50% in size. The method in brief:
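NIH/3T3-derived Gli1-Luc reporter cells, 2,000 per well, received compound after 4 h and were treated about 23 h at 37C. Viability measured in the same wells by CellTiter-Fluor fluorescence after 1 h.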

Assay [5] in a line: qHTS assay to identify small molecule antagonists of the sonic hedgehog signaling (Shh) pathway - cell viability counter screen (AID 1259367). Also: nearly all actives have a fitted effect of over 55% in size. The method in brief:
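Fluorescence read-out (CellTiter-Fluor, 1 hr at 37C) taken after 23 hr compound treatment of 3T3 Gli1-Luc cells stimulated with conditioned medium. Cells were seeded at 2,000 per well and pre-incubated 4 hr.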

Assay [6] can be described thus: qHTS assay to identify small molecule agonists of the sonic hedgehog signaling (Shh) pathway (AID 1259368; calls by dose curve;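 also: NIH/3T3-derived 3T3Gli1-Luc cells carrying a stable Gli1-driven firefly luciferase reporter; series mostly up to about 92 µM; nearly all actives have a fitted effect of over 15% in size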). A digest of the protocol:
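Quantitative high-throughput format using a Gli1-driven firefly luciferase reporter line derived from NIH/3T3 cells. After a 24 hr compound treatment at 37 C and 5% CO2, luminescence reported Gli1 response element activity.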

Assay [7] can be described thus: qHTS assay to identify small molecule antagonists of the sonic hedgehog signaling (Shh) pathway (AID 1259369; calls by dose curve; also: nearly all actives have a fitted effect of over 45% in size; also: potency is read from the fitted curve at half-maximal effect). A digest of the protocol:
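Stable Gli1-Luc reporter NIH/3T3 clone; quantitative HTS in stimulated mode with conditioned medium. Luminescence measured after 24hr compound treatment at 37 C.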

Assay [8] has as its target Estrogen receptor beta (Homo sapiens) (UniProt Q92731). As to the kind of experiment: qHTS assay to identify small molecule agonists of the estrogen receptor beta (ER-beta) signaling pathway (AID 1259377; active = well fitted activation curve with a large enough effect in the signal ratio in the repeat runs, not every such curve was filed as active; the % refers to the signal ratio). The method in brief:
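ER-beta-UAS-bla HEK293T cells in medium with 2% charcoal-stripped FBS were exposed to compounds for 16 h at 37C. Beta-lactamase reporter activity was read as fluorescence after 2 h with LiveBLAzer B/G FRET substrate at room temperature.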

Assay [9] shares this target. As to the kind of experiment: qHTS assay to identify small molecule antagonists of the estrogen receptor beta (ER-beta) signaling pathway (AID 1259378; active = well fitted inhibition curve with a large enough effect in the signal ratio in the repeat runs, not every such curve was filed as active; the % refers to the signal ratio). The method in brief:
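ER-beta-UAS-bla HEK293T cells in 2% charcoal-stripped FBS medium treated with compound plus 1nM final 17-beta-estradiol for 16 hr at 37C. Beta-lactamase reporter read by FRET substrate fluorescence after 2 hours at room temperature.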

Assay [10] can be described thus: qHTS assay to identify small molecule agonists of the androgen receptor (AR) signaling pathway in the presence of an antagonist - cell viability counter screen (AID 1259379).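 Also: MDA-kb2 human breast cancer cells carrying an MMTV luciferase reporter; series mostly up to about 92 µM; nearly all actives have a fitted effect of over 25% in size.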 The method in brief:
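Nilutamide-containing (3.0uM final) MDA-kb2 cultures, 3,000 cells/well, were treated with compounds across 15 concentrations. After 16 hr at 37C with no CO2, cell viability was determined by CellTiter-Fluor fluorescence in the luciferase assay wells.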

Assay [11] in a line: qHTS assay to identify small molecule agonists of the estrogen receptor beta (ER-beta) signaling pathway - cell viability counter screen (AID 1259380). Also: nearly all actives have a fitted effect of over 30% in size. The method in brief:
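Steps: plate ER-beta-UAS-bla HEK293T cells, rest 6 hr; add compounds in DMSO; incubate 16 hr at 37C, 5% CO2; add FRET substrate 2 hr; add CellTiter-Glo, wait 30 min at room temperature; read luminescence.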

Assay [12] is described as follows: qHTS assay to identify small molecule antagonists of the estrogen receptor beta (ER-beta) signaling pathway - cell viability counter screen (AID 1259382). Also: series mostly up to about 92 µM; nearly all actives have a fitted effect of over 55% in size. The method in brief: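 Viability is scored by CellTiter-Glo luminescence (30 min, room temperature) in ER-beta-UAS-bla HEK293T wells already read for reporter fluorescence. Compound exposure lasts 16 hr at 37C alongside 1nM 17-beta-estradiol in charcoal-stripped serum medium.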

Assay [13] in a line: qHTS assay to identify small molecule agonists or antagonists of the thyroid stimulating hormone receptor (TSHR) signaling pathway - wild type cell line counter screen (AID 1259384; calls by dose curve). The method in brief: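 Wild-type Hek293 cells, 800/well, 18 h at 37C, then compound with Ro20-1724 for 30 min RT. cAMP by HTRF (cAMP-d2/anti-cAMP cryptate), 1 h RT, fluorescence read. 15 concentrations, triplicates.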

Assay [14] deals with Thyrotropin receptor (Homo sapiens) (UniProt P16473). As to the kind of experiment: qHTS assay to identify small molecule antagonists of the thyroid stimulating hormone receptor (TSHR) signaling pathway (AID 1259385; calls by dose curve; also: nearly all actives have a fitted effect of over 20% in size). A digest of the protocol:
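TSHR-HEK293 cells (800/well) plated 18 h, then compounds with Ro20-1724 and TSH at 1.5 ng/mL final, 30 min at room temperature. cAMP quantified by HTRF (cAMP-d2/anti-cAMP-cryptate, 1 h); 15 concentrations in triplicate.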

Assay [15] can be described thus: qHTS assay to identify small molecule agonists of the estrogen receptor alpha (ER-alpha) signaling pathway in the presence of an antagonist - cell viability counter screen (AID 1259386).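 Also: cells exposed to compounds for 22 h at 37 °C before the viability read; nearly all actives have a fitted effect of over 30% in size.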 Also: potency is read from the fitted curve at half-maximal effect. A digest of the protocol:
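In this counter screen, compound effects on VM7Luc4E2 viability were tested in the presence of the antagonist ICI-182,780 at 10.0nM final. Compounds were dosed at 15 concentrations, exposure lasted 22hr, and the CellTiter-Fluor signal was read.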

Assay [16] concerns the target Estrogen receptor (Homo sapiens) (UniProt P03372). The assay is described as follows: qHTS assay to identify small molecule antagonists of the estrogen receptor alpha (ER-alpha) signaling pathway using the BG1 cell line in the presence of 0.1 nM 17-beta-estradiol (AID 1259244). Also: nearly all actives have a fitted effect of over 50% in size. The method in brief:
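Reporter is a stably transfected luciferase under four estrogen responsive elements in VM7Luc4E2 cells expressing native full-length ER-alpha; inhibition of 0.1 nM (final) 17beta-estradiol-driven signal over 22 h is read by luminescence.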

For assay [17] the target is unchanged. As to the kind of experiment: qHTS assay to identify small molecule agonists of the estrogen receptor alpha (ER-alpha) signaling pathway in the presence of an antagonist (AID 1259383; calls by dose curve; also: top concentration of the series differs between compounds; nearly all actives have a fitted effect of over 15% in size). The method in brief: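 Readout was ERE-driven luciferase luminescence in VM7Luc4E2 cells, which express full-length ER-alpha endogenously. Compounds were tested at 15 concentrations for 22hr alongside 10.0nM ICI-182,780 (final concentration).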

Assay [18] is described as follows: qHTS assay to identify small molecule phospholipidosis (PLD) inducers (AID 1259344; active = well fitted curve in the direction sought with a large enough effect; an effect the other way counts as inactive or inconclusive). The method in brief:
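Read-out is LipidTOX Red fluorescence (ex 595/em 615) imaged in HepG2 cells after 24 h compound exposure at 37 C, with Hoechst nuclear counterstain (ex 352/em 461) allowing per-cell normalisation.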

In assay [19] the target is Androgen receptor (Homo sapiens) (UniProt P10275). As to the kind of experiment: qHTS assay to identify small molecule agonists of the androgen receptor (AR) signaling pathway in the presence of an antagonist (AID 1259381; calls by dose curve; also: nearly all actives have a fitted effect of over 15% in size). The method in brief: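 Reporter-gene luminescence from MDA-kb2 cells exposed 16hr at 37C (0% CO2) to 15-point compound titrations with 3.0uM final nilutamide as AR antagonist.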
Chain of Androgen receptor (Homo sapiens) (P10275 whole entry, looked up): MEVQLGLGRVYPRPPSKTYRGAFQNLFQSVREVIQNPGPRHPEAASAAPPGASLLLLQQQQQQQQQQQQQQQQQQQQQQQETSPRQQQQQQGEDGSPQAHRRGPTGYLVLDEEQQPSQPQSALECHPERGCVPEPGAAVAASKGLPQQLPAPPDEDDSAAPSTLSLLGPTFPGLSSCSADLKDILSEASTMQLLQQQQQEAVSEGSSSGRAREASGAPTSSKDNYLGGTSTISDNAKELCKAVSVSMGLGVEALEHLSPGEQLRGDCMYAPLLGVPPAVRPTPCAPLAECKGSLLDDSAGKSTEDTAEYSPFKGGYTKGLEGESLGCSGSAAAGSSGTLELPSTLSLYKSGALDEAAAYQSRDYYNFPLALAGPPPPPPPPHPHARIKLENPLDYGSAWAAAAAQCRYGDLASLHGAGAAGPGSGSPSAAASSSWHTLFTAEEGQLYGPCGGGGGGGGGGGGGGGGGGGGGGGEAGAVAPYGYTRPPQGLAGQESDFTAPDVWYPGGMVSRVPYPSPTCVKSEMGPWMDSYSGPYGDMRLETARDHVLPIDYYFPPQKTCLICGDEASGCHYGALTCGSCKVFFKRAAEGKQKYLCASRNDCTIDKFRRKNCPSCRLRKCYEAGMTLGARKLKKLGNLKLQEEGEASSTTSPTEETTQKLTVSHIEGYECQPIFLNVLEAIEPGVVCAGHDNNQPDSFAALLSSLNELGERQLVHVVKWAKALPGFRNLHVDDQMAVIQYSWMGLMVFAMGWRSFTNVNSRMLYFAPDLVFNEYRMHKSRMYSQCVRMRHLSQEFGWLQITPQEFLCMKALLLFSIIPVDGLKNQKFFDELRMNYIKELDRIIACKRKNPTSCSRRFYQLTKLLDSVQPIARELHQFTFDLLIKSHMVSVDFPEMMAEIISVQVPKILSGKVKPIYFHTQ

Chain of Thyrotropin receptor (Homo sapiens) (P16473 whole entry, looked up): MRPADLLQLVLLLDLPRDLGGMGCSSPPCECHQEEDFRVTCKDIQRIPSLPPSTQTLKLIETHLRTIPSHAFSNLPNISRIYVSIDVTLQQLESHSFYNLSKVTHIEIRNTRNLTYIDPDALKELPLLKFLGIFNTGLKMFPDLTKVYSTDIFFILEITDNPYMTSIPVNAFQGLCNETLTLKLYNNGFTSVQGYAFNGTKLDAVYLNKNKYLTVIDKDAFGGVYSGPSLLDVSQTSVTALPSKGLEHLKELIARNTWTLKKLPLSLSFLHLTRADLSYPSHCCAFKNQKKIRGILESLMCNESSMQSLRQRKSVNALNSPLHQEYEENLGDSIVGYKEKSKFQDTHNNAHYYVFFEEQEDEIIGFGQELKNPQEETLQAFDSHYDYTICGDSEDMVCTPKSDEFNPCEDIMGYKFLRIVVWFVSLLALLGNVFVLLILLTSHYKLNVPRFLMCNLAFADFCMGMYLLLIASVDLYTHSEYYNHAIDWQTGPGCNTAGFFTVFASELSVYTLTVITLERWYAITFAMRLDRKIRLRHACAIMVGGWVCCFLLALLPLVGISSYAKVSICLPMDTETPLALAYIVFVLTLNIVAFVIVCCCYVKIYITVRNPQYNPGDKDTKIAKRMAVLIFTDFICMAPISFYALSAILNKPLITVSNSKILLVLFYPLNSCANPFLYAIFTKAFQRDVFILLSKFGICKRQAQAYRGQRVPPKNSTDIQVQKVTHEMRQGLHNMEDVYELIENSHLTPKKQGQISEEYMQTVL
Chain of Estrogen receptor beta (Homo sapiens) (Q92731 whole entry, looked up): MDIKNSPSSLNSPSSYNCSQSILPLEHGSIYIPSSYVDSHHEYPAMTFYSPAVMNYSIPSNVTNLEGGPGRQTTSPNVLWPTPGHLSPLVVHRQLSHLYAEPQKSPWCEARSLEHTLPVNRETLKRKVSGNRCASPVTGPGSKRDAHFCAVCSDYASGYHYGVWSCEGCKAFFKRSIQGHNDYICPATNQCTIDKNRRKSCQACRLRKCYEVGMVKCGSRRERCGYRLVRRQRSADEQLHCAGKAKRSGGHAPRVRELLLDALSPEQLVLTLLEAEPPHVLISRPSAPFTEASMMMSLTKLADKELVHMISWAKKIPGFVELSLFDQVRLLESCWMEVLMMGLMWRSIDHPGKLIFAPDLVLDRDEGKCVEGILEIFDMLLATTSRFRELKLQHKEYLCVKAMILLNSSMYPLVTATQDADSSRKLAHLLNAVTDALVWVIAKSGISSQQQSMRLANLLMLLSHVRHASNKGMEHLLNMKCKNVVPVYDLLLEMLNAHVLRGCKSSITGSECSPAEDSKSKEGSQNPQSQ
Chain of Estrogen receptor (Homo sapiens) (P03372 whole entry, looked up): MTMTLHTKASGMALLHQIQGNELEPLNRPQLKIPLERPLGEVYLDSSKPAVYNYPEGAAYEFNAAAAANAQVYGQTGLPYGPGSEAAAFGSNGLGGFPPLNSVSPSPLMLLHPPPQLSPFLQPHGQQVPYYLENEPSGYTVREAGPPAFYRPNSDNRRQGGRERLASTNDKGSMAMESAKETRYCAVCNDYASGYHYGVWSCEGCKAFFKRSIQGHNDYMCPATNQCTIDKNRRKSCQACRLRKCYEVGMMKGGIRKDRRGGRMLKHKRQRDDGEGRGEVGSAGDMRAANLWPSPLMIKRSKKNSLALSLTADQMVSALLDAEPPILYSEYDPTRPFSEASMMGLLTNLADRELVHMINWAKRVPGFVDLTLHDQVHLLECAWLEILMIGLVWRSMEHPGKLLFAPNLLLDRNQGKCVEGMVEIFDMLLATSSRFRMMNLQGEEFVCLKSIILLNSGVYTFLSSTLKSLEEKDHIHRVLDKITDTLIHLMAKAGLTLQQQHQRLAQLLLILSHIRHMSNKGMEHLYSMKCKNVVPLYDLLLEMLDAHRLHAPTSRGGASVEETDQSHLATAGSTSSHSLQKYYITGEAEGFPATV

Turning to `COC(=O)c1ccccc1S(=O)(=O)NC(=O)Nc1nc(C)cc(C)n1`, the result in assay [1], in assay [3], in [6] and in assay [8] was inactive. Moreover, the Potency entry in assay [2], in [4], in assay [5], in assay [7], in assay [9] and in [10] was “inactive” in each case. Further, the Potency result in [11], in [12], in [13], in [14] and in assay [15] was “inactive” throughout.

On to `O=[N+]([O-])c1cccc2cccnc12`, for which the result in assay [1], in assay [3] and in assay [6] was inactive. Moreover, the Potency entry in [16], in assay [4], in assay [5], in assay [7], in [10] and in [11] was “inactive” each time. For the same compound, the Potency result in assay [12], in [17], in assay [13], in [14] and in assay [15] was “inactive” throughout.

Take `Cc1cc(C)nc(Nc2ccccc2)n1`: the outcome in assay [1], in assay [3] and in assay [6] was inactive. For the same compound, the Potency entry in assay [16], in assay [4], in [5], in assay [7], in assay [10] and in [11] was “inactive” each time. Besides, the Potency entry in assay [12], in [17], in assay [13], in [14] and in assay [15] was “inactive” throughout.

Consider `COc1ccc(C(=O)N2CCCC2=O)cc1`, for which the result in [1], in assay [18], in assay [3] and in [6] was inactive. Besides, the Potency result in assay [2], in assay [4], in assay [5], in [7], in assay [10] and in [11] was “inactive” each time. The Potency result in [12], in [13], in assay [14] and in [15] was “inactive” in each case.

In the case of `Nc1c(Br)cc([N+](=O)[O-])cc1[N+](=O)[O-]`, the outcome in assay [1], in assay [3] and in [6] was inactive. Besides, the Potency entry in assay [16], in assay [5], in assay [19], in [12], in [17] and in assay [13] was “inactive” in each case. For the same compound, the Potency in assay [7] and in assay [15] was 31 µM (active) throughout.

Regarding `CNC(=O)O/N=C(\C)SC`, the outcome in assay [1], in assay [3], in assay [6] and in assay [8] was inactive. Moreover, the Potency result in assay [2], in [4], in [5], in [7], in [9] and in [10] was “inactive” in each case. The Potency result in assay [12], in [13] and in assay [15] was “inactive” throughout.

As for `CN1C(=S)CN=C(c2ccccc2)c2cc(Cl)ccc21`, the result in assay [1], in [18], in [3], in assay [6] and in assay [8] was inactive. The Potency result in assay [2], in assay [4], in assay [5], in assay [9], in assay [10] and in [11] was “inactive” in each case. The Potency entry in assay [12], in [17], in assay [14] and in [15] was “inactive” throughout. In addition, the Potency in [7] was 6.68 µM (active).

Consider `OC(c1ccccc1)(c1ccccc1)C1CCNCC1`, for which the result in assay [1], in assay [18], in assay [3] and in assay [6] was inactive. The Potency result in assay [2], in [9], in assay [10], in [11], in assay [12] and in [13] was “inactive” each time. In addition, the Potency result in [14] and in [15] was “inactive” in each case.
